From PubChem BioAssay (Tox21) come the findings set out here.

The structures appear in SMILES notation. Inconclusive results are not listed. Entries that show only a call come without a potency. A number with no mark means an inactive call. Active and inactive are the calls of the source. The call rests on the fitted dose curve; in most records, active means well fitted cell-killing curve with a large enough effect in the repeat runs; inconclusive means weak or mixed curves; inactive means flat fitted curve, though single readings scatter.

This assay can be described thus: qHTS RealTime-Glo MT Cell Viability Assay in HepG2 cells - 8 hour (AID 1224873). Further: nearly all actives have a fitted effect of over 55% in size. To be noted: RealTime-Glo luminescence; series mostly up to 76.8 µM; viability change, negative = cytotoxic: at the top concentration. The source says: National Center for Advancing Translational Sciences [NCATS]
NIH Chemical Genomics Center [NCGC]
U.S. Environmental Protection Agency [EPA]
National Institutes of Environmental Health Sciences [NIEHS]
National Toxicology Program [NTP]
U.S. Food and Drug Administration [FDA]
Measure of cell viability is critical in the cell-base assay. Analysis of cell viability is necessary for the characterization of cell responses to cytotoxic drugs and environmental stress. A RealTime-Glo MT Cell Viability Assay to monitor cell viability in real time of continues cell culture during 40 hours of compound treatment was used to screen Tox21 10K library compounds in HepG2 cells. The RealTime-Glo MT Cell Viability Assay is a nonlytic, homogeneous, bioluminescent method to measure cell viability in real time using a simple, plate-based method. The assay involves adding NanoLuc luciferase and a cell-permeant prosubstrate to cells in culture. Viable cells reduce the proprietary prosubstrate to generate a substrate for NanoLuc luciferase. This substrate diffuses from cells into the surrounding culture medium, where it is rapidly used by the NanoLuc Enzyme to produce a luminescent signal. The signal correlates with the number of viable cells, making the assay well suited for cytotoxicity studies.
Tox21 Assay Protocol Summary:
The mixture of HepG2 cell suspension and reagents were dispensed at 600cells/6 ul/well in 1536-well tissue culture treated black solid bottom plates using a Multidrop dispenser. After the assay plates were incubated at a 37 C/5% CO2 incubator for 5 hours, 23 nL of compounds dissolved in DMSO, positive and negative controls was transferred to the assay plate by a pintool work station. The plates were incubated at 37 C for 40 hours. The luminescence intensity were measured at 0h, 8h, 16h, 24h, 32h and 40h time points using ViewLux plate reader during compound treatment.
With `CC(=O)Nc1ccc(C(=O)O)cc1`, the Potency entry was “inactive”.

Turning to `CC#C[C@]1(O)CC[C@H]2[C@@H]3CCC4=CC(=O)CCC4=C3[C@@H](c3ccc(N(C)C)cc3)C[C@@]21C`, the “viability change, negative = cytotoxic” value is -26.1% [at 35.3 µM].

Consider `Cc1ccc(C(=O)O)o1`, for which the Potency result was “inactive”.

For the compound `O=[N+]([O-])C(CO)(CO)CO`, the Potency entry was “inactive”.

With `CC(C)Cc1ccccc1`, the Potency result was “inactive”.

With `C=C(C)C(=O)OCCC[Si](OC)(OC)OC`, the Potency entry was “inactive”.

For the compound `CC(=O)CCc1ccccc1`, the Potency result is “inactive”.

In the case of `OCC#CCO`, the Potency result is “inactive”.

As for `CCCCCCOC(C)=O`, the Potency result is “inactive”.

For `CCOC(=O)C1OC1c1ccccc1` (stereo not given), the Potency result is “inactive”.

With `C[C@@H]1O[C@@H](OC[C@H]2O[C@@H](Oc3c(-c4ccc(O)c(O)c4)oc4cc(O)cc(O)c4c3=O)[C@H](O)[C@@H](O)[C@@H]2O)[C@H](O)[C@H](O)[C@H]1O`, the Potency entry was “inactive”.

With `OC[C@@H](O)[C@@H](O)[C@H](O)[C@@H](O)CO`, the Potency entry was “inactive”.

Take `Oc1ccc2ccccc2c1`: the Potency entry is “inactive”.

`Nc1nc2ncc(CNc3ccc(C(=O)N[C@@H](CCC(=O)O)C(=O)O)cc3)nc2c(=O)[nH]1`: the Potency entry is “inactive”.

`COC(=O)c1ccccc1O`: the Potency result is “inactive”.

Turning to `CCC(C)C=O` (stereo not given), the Potency entry was “inactive”.

Consider `Oc1ccc(OCc2ccccc2)cc1`, for which the Potency result was “inactive”.

With `NCCc1ccc(O)c(O)c1`, the Potency entry was “inactive”.

For the compound `CN(C)c1cccc(O)c1`, the Potency entry is “inactive”.

As for `Cc1cc(O)c2c(c1)C(=O)c1cc(O)cc(O)c1C2=O`, the Potency entry was “inactive”.

As to `COC(=O)c1ccc(C(=O)OC)cc1`, the Potency result is “inactive”.

As to `Cc1cc(=O)[nH]c(C(C)C)n1`, the Potency entry was “inactive”.

In the case of `CCCCC(CC)COC(=O)CCCCCCCC(=O)OCC(CC)CCCC` (stereo not given), the Potency entry is “inactive”.

In the case of `C=C(C#N)C(=O)OCC`, the Potency result was “inactive”.

As to `CCCCCCCCC`, the Potency result is “inactive”.

As to `Nc1c(S(=O)(=O)O)cc(Br)c2c1C(=O)c1ccccc1C2=O`, the Potency result is “inactive”.

With `CC[Si](OC(C)=O)(OC(C)=O)OC(C)=O`, the Potency result was “inactive”.

With `Cc1cc(O)cc(C)c1Cl`, the Potency entry was “inactive”.

In the case of `CCCCOCCO`, the Potency entry was “inactive”.

As for `O=C1O[C@H](CO)[C@@H](O)[C@H](O)[C@H]1O`, the Potency entry was “inactive”.

Consider `CN(CCOc1ccc(CC2SC(=O)NC2=O)cc1)c1ccccn1` (stereo not given), for which the Potency result was “inactive”.

Take `CC(C)(N=C=O)c1cccc(C(C)(C)N=C=O)c1`: the Potency result was “inactive”.

Regarding `CCc1ccccc1O`, the Potency entry was “inactive”.

In the case of `CC(C)(C)C(=O)C1C(=O)c2ccccc2C1=O`, the Potency result was “inactive”.

As to `O=C(Cl)c1c(Cl)c(Cl)c(C(=O)Cl)c(Cl)c1Cl`, the Potency entry is “inactive”.

For the compound `CC1=CC[C@H]2C[C@@H]1C2(C)C`, the Potency result was “inactive”.

Turning to `ClC1=C(Cl)C(Cl)(Cl)C(Cl)=C1Cl`, the Potency result is “inactive”.

With `NCc1cccc(CN)c1`, the Potency result was “inactive”.

Consider `C/C=C(C)/C=C/C=C(C)C`, for which the Potency entry is “inactive”.

On to `CCCCC/C=C\C/C=C\CCCCCCCC(=O)OC`, for which the Potency result was “inactive”.
